Data published in PubChem BioAssay (NCATS).
Inconclusive results are not listed. Active and inactive are the calls of the source. The call rests on the fitted dose curve; in most records, active means well fitted curve in the direction sought with a large enough effect; inconclusive means small, poorly fitted or top-dose-only effect, or another doubt; inactive means no such curve, though single readings can be large; an effect the other way counts as inactive or inconclusive.

Legend:
[1] = Cellular Toxicity (caspase-3) Mesangial (AID 660); conditions: mesangial cells, normalized: DMSO 0%, 100 µM tamoxifen 100%; at 91.7 µM (top of the series);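 further: combined caspase 3 and 7 activity read by Caspase-Glo luminescence; cells exposed to compound for 16 h before the caspase read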
Method in brief: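 Seed cells derived from normal human renal glomeruli, incubate 5 h, add compounds across concentrations and incubate 16 h at 37 °C. Caspase 3/7 activation is then quantified by luciferase light, with AC50 derived by Hill modeling.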

[2] = Cellular Toxicity (caspase-3) SK-N-SH (AID 661);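 further: 0% = DMSO basal and 100% = 10 µM staurosporine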
Method in brief: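 Cells were seeded and incubated 5 hr at 37 °C, dosed with compound over a concentration range for 16 hr, then given Caspase-Glo 3/7 reagent for 1 hr at room temperature before luminescence reading.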

[3] = Cellular Toxicity (caspase-3) H-4-II-E (AID 663); conditions: H-4-II-E rat hepatoma, scaled: DMSO 0%, 100 µM tamoxifen 100%; at 92.2 µM (top of the series);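 further: cells exposed to compound for 16 hr before readout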
Method in brief: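 H-4-II-E rat hepatoma, 1500 cells/well, 5 hr settle at 37 °C; compound 16 hr, 37 °C, complete medium; Caspase-Glo 3/7, 20 min RT; luminescence. DMSO = 0%, 100 uM tamoxifen = 100%; Hill-equation AC50.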

[4] = Cellular Toxicity (caspase-3) Hek293 (AID 664); conditions: HEK293 caspase-3 activation, DMSO = 0%, 100 µM tamoxifen = 100%; at 92.2 µM (top of the series);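 further: cells exposed to compound for 16 h at 37 °C before readout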
Method in brief: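 qHTS, HEK293 (human embryonic kidney), 16 h cpd exposure in complete medium. Caspase-3/7 activation = luminescence increase; normalized to DMSO/100 uM tamoxifen; Hill-fit AC50.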

[5] = Cellular Toxicity (caspase-3) N2a (AID 665);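 further: compound exposure lasted 16 h at 37 °C before readout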
Method in brief: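 Caspase-3/7 activation, measured as increased luminescence from aminoluciferin release, is quantified in mouse N2a cells exposed to compounds for 16 h. Values are normalized to DMSO and 10 uM staurosporine, with AC50 derived by Hill modelling.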

[6] = Cellular Toxicity (caspase-3) NIH 3T3 (AID 666);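 further: caspase signal read after 16 h compound exposure; 0% = DMSO basal and 100% = 100 µM tamoxifen stimulation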
Method in brief: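 Cells were plated at 1000 per well and incubated 5 hr at 37°C, then compound was added for 16 hr. Caspase-Glo 3/7 reagent followed for 20 min at room temperature before luminescence was read.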

[7] = Cellular Toxicity (caspase-3) Renal Proximal Tubule (AID 667); conditions: Potency: caspase-3 activation;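 further: cells exposed to compound for 16 hours at 37 °C before detection; 0% = DMSO basal and 100% = 10 µM staurosporine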
Method in brief: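 Caspase 3/7 activation measured by luminescent aminoluciferin release in primary rat proximal tubule cells after 16 hr compound exposure at 37 °C. AC50 from Hill-fitted concentration-response, scaled between DMSO and 10 uM staurosporine.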

[8] = biological target: Cytochrome P450 3A4 (Homo sapiens) (UniProt P08684); assay: qHTS Assay for Inhibitors and Substrates of Cytochrome P450 3A4 (AID 884); further: on the % scale 0 is the no-effect control and ±100 the full control effect; nearly all actives have a fitted effect of over 50% in size
Method in brief: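 Luminescent readout of luciferin produced by CYP3A4 (20 nM) dealkylation of Luciferin-PPXE, 25 uM (its KM). NADPH-driven reaction ran 60 min at RT after 10 min compound preincubation; data scaled to 57 uM ketoconazole as 100% inhibition.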

[9] = Cell Viability - LYMP2-001 (AID 921);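 further: 0% = DMSO only and full inhibition = tetraoctylammonium bromide control wells; nearly all actives have a fitted effect of over 70% in size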
Method in brief: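 Cellular ATP loss read by luciferase luminescence after 24 h compound exposure at 37 C in complete medium. LYMP2-001 lymphoblastoid cells, 2500/well; qHTS concentration-response data fitted with Hill equation for AC50.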

[10] = MultiTox-Fluor Cytotoxicity Assay - LYMP1-001 - Dead Cells (AID 946);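 further: 0% = DMSO and 100% = tetraoctylammonium bromide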
Method in brief: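 LYMP1-001 lymphoblastoid cells (2500/well) treated 16 h at 37 C. Dead-cell protease cleavage of bis-AAF-R110 read at Ex/Em 485/520. Normalized to DMSO and 15 uM tetraoctylammonium bromide; AC50 from Hill fits.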

[11] = MultiTox-Fluor Cytotoxicity Assay - LYMP1-001 - Live Cells (AID 947);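 further: 0% = DMSO only and full inhibition = tetraoctylammonium bromide control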
[12] = Cell Viability - LYMP1-002 - Assay at 16 hr (AID 948);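 further: 0% = DMSO alone and full effect = 92 µM tetraoctylammonium bromide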
Method in brief: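 ATP luminescence (CellTiter-Glo) was measured after 16 hr compound exposure at 37 C of 2500 lymphoblastoid LYMP1-002 cells per well. Concentration-response curves were fitted with the Hill equation to give AC50.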

[13] = MultiTox-Fluor Cytotoxicity Assay - LYMP1-002 - Live Cells (AID 955); further: on the % scale 0 is the no-effect control and ±100 the full control effect
Method in brief: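 Cells were seeded at 2500 per well and incubated 5 hr. Compounds were then added for 16 hr at 37 C, followed by MultiTox-Fluor reagent for 60 min at room temperature and fluorescence reading of viable-cell protease signal.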

[14] = MultiTox-Fluor Cytotoxicity Assay - LYMP1-002 - Dead Cells (AID 960);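 further: 0% = DMSO and 100% = tetraoctylammonium bromide; nearly all actives have a fitted effect of over 60% in size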
Method in brief: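 Cells were plated, rested 5 hr, then treated with compound dilution series for 16 hr at 37 C. After adding substrate reagent and 60 min at room temperature, dead-cell protease fluorescence gave concentration-response curves fitted by the Hill equation.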

[15] = MultiTox-Fluor Cytotoxicity Assay - LYMP1-003 - Dead Cells (AID 961);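 further: 0% = DMSO and 100% = tetraoctylammonium bromide; nearly all actives have a fitted effect of over 70% in size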
Method in brief: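 LYMP1-003 human lymphoblastoid cells (2500/well) exposed to compound 16 h at 37 C in complete medium; dead-cell protease read with bis-AAF-R110 fluorescence (Ex/Em 485/520) after 60 min at room temperature. Normalized to DMSO and 15 uM tetraoctylammonium bromide; AC50 from Hill fit.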

[16] = MultiTox-Fluor Cytotoxicity Assay - LYMP1-003 - Live Cells (AID 962);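 further: 0% = DMSO only and full loss = 92 µM tetraoctylammonium bromide; cytotoxic hits lower the live-cell protease signal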
Method in brief: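 Acute cytotoxicity is scored as a drop in live-cell protease activity in human lymphoblastoid LYMP1-003 cells after 16 hr compound exposure at 37 C. AC50 values come from Hill-equation modelling of concentration-response data.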

[17] = Cell Viability - LYMP1-003 - Assay at 24 hr (AID 963);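 further: plate controls were DMSO only for no effect and tetraoctylammonium bromide positive control for full effect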
Method in brief: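 Cytotoxicity is scored as a concentration-dependent fall in ATP-linked luciferase signal in human lymphoblastoid LYMP1-003 cells treated 24 hr at 37 C in complete culture medium.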

[18] = Cell Viability - LYMP1-003 - Assay at 40 hr (AID 964); further: on the % scale 0 is the no-effect control and ±100 the full control effect; nearly all actives have a fitted effect of over 60% in size
Method in brief: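 Luminescent ATP signal (CellTiter-Glo) served as the viability read-out after 40 hr compound treatment of human lymphoblastoid LYMP1-003 cells at 37 C. Decreases in ATP were fitted with the Hill equation to give AC50.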

[19] = Cell Viability - LYMP2-003 (AID 965);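 further: cells exposed to compounds for 24 h before reading; 0% = DMSO only and full effect = 92 µM tetraoctylammonium bromide; nearly all actives have a fitted effect of over 50% in size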
Method in brief: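 CellTiter-Glo luminescence quantified ATP loss after 24 h compound treatment of LYMP2-003 lymphoblastoid cells at 37 C. Titration series were fitted with the standard Hill equation to give AC50.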

Cytochrome P450 3A4 (Homo sapiens), sequence (P08684 whole entry, looked up): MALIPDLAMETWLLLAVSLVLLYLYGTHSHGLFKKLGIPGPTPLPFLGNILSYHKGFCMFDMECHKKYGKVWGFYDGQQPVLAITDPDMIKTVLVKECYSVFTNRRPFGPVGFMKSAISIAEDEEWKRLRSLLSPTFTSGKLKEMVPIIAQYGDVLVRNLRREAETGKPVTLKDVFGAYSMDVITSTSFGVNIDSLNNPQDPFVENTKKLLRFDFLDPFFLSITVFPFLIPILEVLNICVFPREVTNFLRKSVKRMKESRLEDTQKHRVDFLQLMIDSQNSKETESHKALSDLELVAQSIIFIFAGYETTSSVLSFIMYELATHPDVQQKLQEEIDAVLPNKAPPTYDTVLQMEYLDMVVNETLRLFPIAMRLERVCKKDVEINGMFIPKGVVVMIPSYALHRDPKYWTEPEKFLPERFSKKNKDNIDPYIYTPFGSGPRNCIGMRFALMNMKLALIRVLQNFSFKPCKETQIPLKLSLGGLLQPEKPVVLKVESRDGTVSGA

O=Cc1ccc(Cl)cc1
inactive: caspase-3 activation [1] 0.65% | outcome [2] | caspase-3 activation [3] 0.113% | caspase-3 activation [4] 2% | outcome [5] | outcome [6] | Potency [7] | Potency [8] | Potency [9] | outcome [10] | outcome [11] | outcome [12] | outcome [13] | outcome [14] | Potency [15] | Potency [16] | Potency [17] | Potency [18] | Potency [19]

O=[N+]([O-])c1cccc(Cl)c1
inactive: caspase-3 activation [1] -0.653% | outcome [2] | caspase-3 activation [3] 0.41% | caspase-3 activation [4] -2.38% | outcome [5] | outcome [6] | Potency [7] | Potency [8] | Potency [9] | outcome [10] | outcome [11] | outcome [12] | outcome [13] | outcome [14] | Potency [15] | Potency [16] | Potency [17] | Potency [18] | Potency [19]

Nc1ccccc1[N+](=O)[O-]
inactive: caspase-3 activation [1] -0.609% | outcome [2] | caspase-3 activation [3] 1.23% | caspase-3 activation [4] -2.96% | outcome [5] | outcome [6] | Potency [7] | Potency [8] | Potency [9] | outcome [10] | outcome [11] | outcome [12] | outcome [13] | outcome [14] | Potency [15] | Potency [16] | Potency [17] | Potency [19]

O=C(O)c1ccccc1C(=O)O
inactive: caspase-3 activation [1] 1.74% | outcome [2] | caspase-3 activation [3] -0.105% | caspase-3 activation [4] 3.14% | outcome [5] | outcome [6] | Potency [7] | Potency [8] | Potency [9] | outcome [10] | outcome [11] | outcome [12] | outcome [13] | outcome [14] | Potency [15] | Potency [16] | Potency [17] | Potency [19]

CCOC(=O)OCC
inactive: caspase-3 activation [1] -0.584% | outcome [2] | caspase-3 activation [3] -0.0213% | caspase-3 activation [4] -2.59% | outcome [5] | outcome [6] | Potency [7] | Potency [8] | Potency [9] | outcome [10] | outcome [11] | outcome [12] | outcome [13] | outcome [14] | Potency [15] | Potency [16] | Potency [17] | Potency [18] | Potency [19]

C=Cc1ccccn1
inactive: caspase-3 activation [1] 2.96% | outcome [2] | caspase-3 activation [3] 1.92% | caspase-3 activation [4] 3.43% | outcome [5] | outcome [6] | Potency [7] | Potency [8] | Potency [9] | outcome [10] | outcome [11] | outcome [12] | outcome [13] | outcome [14] | Potency [15] | Potency [17] | Potency [18] | Potency [19]

C1COC1
inactive: caspase-3 activation [1] 0.626% | outcome [2] | caspase-3 activation [3] 1.05% | caspase-3 activation [4] -1.66% | outcome [5] | outcome [6] | Potency [7] | Potency [8] | Potency [9] | outcome [10] | outcome [11] | outcome [12] | outcome [13] | outcome [14] | Potency [15] | Potency [16] | Potency [17] | Potency [18] | Potency [19]

CC1CCCO1 (stereo not given)
inactive: caspase-3 activation [1] -0.0447% | outcome [2] | caspase-3 activation [3] -0.992% | caspase-3 activation [4] -1.6% | outcome [5] | outcome [6] | Potency [7] | Potency [8] | Potency [9] | outcome [10] | outcome [11] | outcome [12] | outcome [13] | outcome [14] | Potency [15] | Potency [16] | Potency [17] | Potency [19]

CCOCC(=O)O
inactive: caspase-3 activation [1] 1.49% | outcome [2] | caspase-3 activation [3] 0.681% | caspase-3 activation [4] 1% | outcome [5] | outcome [6] | Potency [7] | Potency [8] | Potency [9] | outcome [10] | outcome [11] | outcome [12] | outcome [13] | outcome [14] | Potency [15] | Potency [16] | Potency [17] | Potency [18] | Potency [19]

Nc1cccc(S(=O)(=O)O)c1
inactive: caspase-3 activation [1] -0.0111% | outcome [2] | caspase-3 activation [3] -0.597% | caspase-3 activation [4] -1.89% | outcome [5] | outcome [6] | Potency [7] | Potency [8] | Potency [9] | outcome [10] | outcome [11] | outcome [12] | outcome [13] | Potency [15] | Potency [16] | Potency [17] | Potency [18] | Potency [19]

Cc1cccc([N+](=O)[O-])c1C(=O)O
inactive: caspase-3 activation [1] -0.481% | outcome [2] | caspase-3 activation [3] 1.44% | caspase-3 activation [4] 2.11% | outcome [5] | outcome [6] | Potency [7] | Potency [8] | Potency [9] | outcome [10] | outcome [11] | outcome [12] | outcome [13] | Potency [15] | Potency [16] | Potency [17] | Potency [18] | Potency [19]

C/C=C(/C)C#N
inactive: caspase-3 activation [1] -0.503% | outcome [2] | caspase-3 activation [3] 0.589% | caspase-3 activation [4] 0.51% | outcome [5] | outcome [6] | Potency [7] | Potency [8] | Potency [9] | outcome [10] | outcome [11] | outcome [12] | outcome [14] | Potency [15] | Potency [16] | Potency [17] | Potency [18] | Potency [19]

O=C(O)c1ccc(Cl)c(Cl)c1
inactive: caspase-3 activation [1] -0.246% | outcome [2] | caspase-3 activation [3] -0.517% | caspase-3 activation [4] 0.484% | outcome [5] | outcome [6] | Potency [7] | Potency [8] | Potency [9] | outcome [10] | outcome [11] | outcome [12] | outcome [13] | Potency [15] | Potency [16] | Potency [17] | Potency [19]

CCc1ccccc1O
inactive: caspase-3 activation [1] -0.562% | outcome [2] | caspase-3 activation [3] -0.213% | caspase-3 activation [4] -1.55% | outcome [5] | outcome [6] | Potency [7] | Potency [8] | Potency [9] | outcome [10] | outcome [11] | outcome [12] | outcome [13] | Potency [15] | Potency [17] | Potency [18] | Potency [19]
